Results reported in publication PMC4336329 (PLoS ONE, 2015).
The campaign covered roughly 310,000 compounds. About 14,000 (4.5%) showed an effect of 50% or more. The effect is printed as a negative number. Only a selection was taken, and strong results are over-represented in it overall.

Target: human ether-à-go-go-related gene (hERG) potassium channel (human, UniProt Q12809)
Assay: primary screen, population patch clamp on CHO cells stably expressing hERG; higher = less effect of the substance
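Also: peak tail current of the secondary pulse compared with the same well before compound.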

Sequence of human ether-à-go-go-related gene (hERG) potassium channel (Q12809 whole entry, looked up): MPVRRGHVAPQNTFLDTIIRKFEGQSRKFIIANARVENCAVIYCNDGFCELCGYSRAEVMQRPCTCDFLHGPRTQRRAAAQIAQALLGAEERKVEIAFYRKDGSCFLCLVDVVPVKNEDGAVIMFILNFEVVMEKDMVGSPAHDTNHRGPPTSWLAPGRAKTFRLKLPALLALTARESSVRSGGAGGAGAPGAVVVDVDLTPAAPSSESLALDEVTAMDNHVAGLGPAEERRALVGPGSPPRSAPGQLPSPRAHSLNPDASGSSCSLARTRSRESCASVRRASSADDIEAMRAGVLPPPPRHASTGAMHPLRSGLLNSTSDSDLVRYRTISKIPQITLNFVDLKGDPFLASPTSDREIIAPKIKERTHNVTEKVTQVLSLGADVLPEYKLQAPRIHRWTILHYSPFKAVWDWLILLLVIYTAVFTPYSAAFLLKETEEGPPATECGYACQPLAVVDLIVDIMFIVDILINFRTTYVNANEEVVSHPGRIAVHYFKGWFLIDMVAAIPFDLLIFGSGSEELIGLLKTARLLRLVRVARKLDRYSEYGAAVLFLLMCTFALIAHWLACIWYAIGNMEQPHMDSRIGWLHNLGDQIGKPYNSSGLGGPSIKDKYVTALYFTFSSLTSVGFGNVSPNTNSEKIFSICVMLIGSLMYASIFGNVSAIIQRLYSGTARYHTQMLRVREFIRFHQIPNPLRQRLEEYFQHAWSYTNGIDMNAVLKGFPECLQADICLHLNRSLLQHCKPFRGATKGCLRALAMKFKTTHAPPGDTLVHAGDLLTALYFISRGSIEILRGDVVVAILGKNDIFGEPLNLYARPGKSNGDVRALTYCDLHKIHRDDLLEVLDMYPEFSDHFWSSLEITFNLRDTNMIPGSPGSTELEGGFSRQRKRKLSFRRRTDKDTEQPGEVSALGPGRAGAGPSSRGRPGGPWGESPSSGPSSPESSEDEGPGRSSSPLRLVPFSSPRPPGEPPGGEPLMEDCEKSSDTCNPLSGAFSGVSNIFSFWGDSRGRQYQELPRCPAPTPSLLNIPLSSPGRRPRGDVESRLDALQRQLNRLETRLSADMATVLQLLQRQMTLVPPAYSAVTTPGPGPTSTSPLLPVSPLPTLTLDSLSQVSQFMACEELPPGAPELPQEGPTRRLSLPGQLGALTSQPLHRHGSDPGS

| SMILES | hERG current change (%, negative = inhibition) at 10uM |
| --- | --- |
| Nc1ccc2nc3c(=O)n(C4CCCCC4)c(=O)[nH]c3nc2c1 | -0.914% |
| COc1ccccc1OCC(=O)N(Cc1nc(-c2ccccc2)no1)C(C)C | -12% |
| CCOc1cc(-c2sc(Nc3cc(C)ccc3OC)n[n+]2-c2ccccc2)ccc1OC.[Cl-] | -68.7% |
| CC(Oc1ccccc1)C(=O)N1CCC2(CC1)CC(=O)c1ccccc1O2 (stereo not drawn) | -65.7% |
| CN(C)S(=O)(=O)c1cc(NC2CC(=O)N(c3ccc(F)cc3)C2=O)ccc1Cl (stereo not drawn) | -51.1% |
| Clc1ccc(-n2cccc2CN2CCc3c([nH]c4ccccc34)C2c2ccccn2)nc1 (stereo not drawn) | -77% |
| Cc1ccc(CN2C(=O)CCC2C(=O)NCCN2CCOCC2)cc1 (stereo not drawn) | 3.18% |
| C/C(=C\c1cc(C(=O)O)c(C)o1)CO | 12.9% |
| COc1ccc(S(=O)(=O)N[C@@H](Cc2ccccc2)C(=O)N2CC[C@@]3(O)CCCC[C@H]3C2)cc1 | -14.9% |
| O=C(c1cc([N+](=O)[O-])ccc1N1CCOCC1)N1CCOCC1 | 18.1% |
| CCN1CCN(CCCN(Cc2cccs2)C(=S)Nc2ccccc2C)CC1 | -54.4% |
| Cc1cccc(C(=O)N2CCCC(N3CCN(c4ccc(F)cc4)CC3)C2)n1 (stereo not drawn) | -48.4% |
| COc1ccc(-c2nnc(SCC#N)o2)cc1 | 11.3% |
| Fc1cccc(C2CC(c3cccc(Br)c3)Nc3nnnn32)c1 (stereo not drawn) | -3.02% |
| CCc1nnc(NS(=O)(=O)c2ccc(NC(=O)c3ccccc3OC)cc2)s1 | 18.5% |
| Cc1nn(CC(=O)N2CCN(Cc3ccccc3)CC2)c(=O)c2ccccc12 | -2.85% |
| CSc1nnc(-c2ccc(Br)s2)n1C | 1.98% |
| O=C(NCc1cccnc1)/C(=C/c1ccccc1)NC(=O)c1ccccc1 | -34.5% |
| Cc1cc(C(=O)NNC(=O)CCCOc2ccccc2)c(C)o1 | 0.675% |
| CCn1ccnc1CN(C)C(=O)C1CCC(=O)N(Cc2cccc(F)c2)C1 (stereo not drawn) | -11.9% |
| O=C1CCCCC1Oc1ccc2ccc(=O)oc2c1 (stereo not drawn) | 19.6% |

| SMILES | hERG current change (%, negative = inhibition) at 10uM |
| --- | --- |
| Cc1ccc(C)c(C(=O)C(C)OC(=O)CN2C(=O)NC3(CC(C)CC(C)(C)C3)C2=O)c1 (stereo not drawn) | 23.2% |
| Fc1ccc(C2=CCN(C(c3cccs3)c3nnnn3CCc3ccccc3)CC2)cc1 (stereo not drawn) | -0.341% |
| COc1cc(C)c(S(=O)(=O)Nc2ccccc2F)cc1C | 6.11% |
| COc1ccc(C(=O)N2CCN(Cc3ccccc3C(F)(F)F)CC2)cc1.O=C(O)C(=O)O | -1.25% |
| Cc1cc(=O)[nH]c(SCC(=O)Nc2ccc3c(c2)CCC3)c1C#N | -6.4% |
| CSc1ccccc1C(=O)NC(C)c1ccc(-n2ccnc2)cc1 (stereo not drawn) | -39.7% |
| COc1ccc2c(c1)cc(C(=O)O)n2C | -6.02% |
| Cc1ccc(Cl)cc1NC(=S)N(CCCN1CCOCC1)Cc1ccco1 | -28.5% |
| O=C(CCCn1c(SCc2cccc(F)c2)nc2ccccc2c1=O)NCC1CCCO1 (stereo not drawn) | 8.35% |
| Cc1ccc(C(NC(=O)N2CCCC2)C(Cl)(Cl)Cl)cc1F (stereo not drawn) | 19.1% |
| COc1cccc(/C=N/NC(=S)NCCc2ccccc2)c1 | 10.5% |
| O=C(NCc1ccccc1CN1CCCC1)c1cc2ccccc2o1 | -69.4% |
| O=[N+]([O-])c1cc(N=Nc2ccc3ccccc3c2)ccc1O | 12.8% |
| CC1CCN(CC(O)COCCOc2ccc(Br)cc2)CC1.Cl (stereo not drawn) | -64.3% |
| Cc1ccc(NS(=O)(=O)c2ccc(C(=O)NCc3cccnc3)cc2)cc1 | -4.14% |
| [O-][n+]1c2ccccc2c2n1CCN1CCOC21c1ccc(Cl)cc1 (stereo not drawn) | -42.3% |
| CC(C)C(NC(=O)c1ccccc1)C(=O)NC1CCCc2ccccc21 (stereo not drawn) | 15% |
| CCN(C1CCS(=O)(=O)C1)S(=O)(=O)c1ccc2ccccc2c1 (stereo not drawn) | -10.5% |
| O=C(NC1CCCC1)C(c1ccc(Cl)cc1)N1CCN(C2CCCCC2)CC1 (stereo not drawn) | -59.3% |
| O=S(=O)(c1ccc(F)cc1)N1CCN=C1SCc1cccnc1 | -27.6% |
| c1ccc2c(OCCCCN3CCCC3)cccc2c1 | -27.1% |

| SMILES | hERG current change (%, negative = inhibition) at 10uM |
| --- | --- |
| O=C(CCC(=O)c1ccc[nH]1)c1ccc(Cl)cc1 | -5.4% |
| COc1cc(OC)c2ccc(=O)oc2c1C(CC(=O)N1CCCC(C)C1)c1ccc2c(c1)OCO2 (stereo not drawn) | 4.24% |
| CCCCSc1cc(C)nc(N)n1 | -1.73% |
| N#Cc1ccccc1NC(=O)CN1CCOCC1 | 13.4% |
| CCN(CC)CCN(C(=O)CN1C(=O)c2ccccc2C1=O)c1nc2cc3c(cc2s1)OCO3.Cl | -17.8% |
| CCOc1cccc(OCCCCn2ccnc2)c1 | -9.04% |
| CCOC(=O)N1CCN(Cc2nc(Cc3cccc(C(F)(F)F)c3)no2)CC1 | -15% |
| COc1ccccc1C(=O)NCc1ccco1 | 9.61% |
| COc1ccc([C@@H]2CC=C(C(=O)O)[C@H](c3ccc(F)cc3)N2S(=O)(=O)c2ccc(C)cc2)cc1OC | 10.5% |
| CC(C)CCN1CCN(Cc2cccc(C(F)(F)F)c2)CC1CCO (stereo not drawn) | -55.1% |
| CC1=NN(C(N)=S)C(=O)C1N=Nc1cccc(Cl)c1 (stereo not drawn) | 17.2% |
| Cc1ccccc1S(=O)(=O)Cc1ccc(C(=O)NCCN2CCN(Cc3ccccc3)CC2)o1 | -61.9% |
| CCN1CCN(c2ccc(S(=O)(=O)N3CCCCC3)cc2NC(=O)c2cccc(C)c2)CC1 | -37.4% |
| O=C1CN=C(c2ccccc2)c2cc(Br)ccc2N1Cc1cc(=O)n2ccccc2n1 | -51.7% |
| O=C(CCCN1C(=O)c2ccccc2C1=O)Nc1cccnc1 | -2.46% |
| CC(C)C(=O)N/N=C/c1ccc(OCc2ccccc2)cc1 | 17.8% |
| FC(F)(F)c1cccc(OCCN2CCN(Cc3ccccc3)CC2)c1.O=C(O)C(=O)O | -40.8% |
| CC1CCCN(C(=O)C2CCC(CNc3c(N4CCCCC4)c(=O)c3=O)CC2)C1 (stereo not drawn) | -8.22% |
| O=P(O)(O)CCP(=O)(c1ccccc1)c1ccccc1 | 9.46% |
| O=C(CSc1nc2ccccc2c(=O)n1CCCN1CCOCC1)c1c[nH]c2ccccc12 | -54% |
| COc1ccc(CNC(=O)CN(Cc2ccccc2)C(=O)CCC(=O)Nc2ccccn2)cc1 | -55.9% |

| SMILES | hERG current change (%, negative = inhibition) at 10uM |
| --- | --- |
| CCN(CC)S(=O)(=O)c1ccc2c(c1)N(CC(=O)NCCc1ccc(S(N)(=O)=O)cc1)C(=O)CO2 | -1.7% |
| Cc1ccc(Cl)cc1NC(=O)c1cc(NC(=O)C2CCCCC2C(=O)O)ccc1N1CCOCC1 (stereo not drawn) | -6.57% |
| CC(C)CCNC(=O)C1CCN(S(=O)(=O)c2ccc(-n3cnnn3)cc2)CC1 | -37.6% |
| COc1ccc(C(=O)N2CCN(C3CCN(Cc4ccccc4)CC3)CC2)cc1OC | -42.8% |
| COc1ccc(C(=O)N/C(=C\c2cn(C)c3ccccc23)C(=O)NCCCn2ccnc2)cc1 | 26.3% |
| COc1ccc(NC(=S)NC2CC3CCCC(C2)N3C2CC2)cc1 (stereo not drawn) | -41.3% |
| CN(C)c1cccc(C(=O)N2CCC(n3nccc3NC(=O)C3CCOC3)CC2)c1 (stereo not drawn) | 3.5% |
| COc1ccc(S(=O)(=O)C(C#N)c2nc3ccccc3nc2N2CCC(C)CC2)cc1 (stereo not drawn) | 18.6% |
| CCc1ccc(N(CC(=O)NC(C)C)C(=O)CCC(=O)Nc2nccs2)cc1 | 13.4% |
| COc1cc2c(C(=O)N3CCN(C)CC3)c(CSc3ccccc3)n(C)c2cc1Br | -74% |
| COC(=O)C1=C(C(=O)OC)[C@@H]2N(C)c3ccc(OC)cc3[C@@]23C[C@@H](C(=O)OC)N(C(=O)CC(C)C)C3=N1 | -14.9% |
| CN(CC(=O)Nc1ccc(S(=O)(=O)N2CCCC2)cc1)Cc1c(F)cccc1Cl | -7.41% |
| COc1ccc(CNC(=O)C(C)n2nc(C)c3c(C)n(-c4ccccc4)nc3c2=O)c(OC)c1 (stereo not drawn) | -8.08% |
| CCn1cc(CN2CCC(C(=O)Nc3ccc(Oc4cccnc4)cc3)CC2)c(C)n1 | -18.4% |
| COc1ccc(C2SCC(=O)N2C)cc1 (stereo not drawn) | 1.55% |
| CCN1CCN(c2oc(COc3ccc(Cl)cc3)nc2C#N)CC1 | -77% |
| COCCOC(=O)C1=C(C)Nc2ncnn2C1c1ccco1 (stereo not drawn) | 2.64% |
| Cc1cccnc1NC(=O)CNC(=O)COc1ccccc1 | 6.69% |
| Cc1c(CC(=O)NCC(=O)NCC(=O)O)c(=O)oc2cc3c(cc12)CCC(C)(C)O3 | 12.5% |
| N#Cc1ccc(N2CCN(C(=O)c3cccc(F)c3)CC2)c(F)c1 | -66.8% |
| O=C(COc1ccc(Cl)cc1)Nc1ccccc1Cl | 3.26% |
